Compound activity (PubChem BioAssay)
CHT allo act – allosteric activators of human choline transporter CHT; CHT-expressing cells, membrane potential dye, choline EC20; stronger effect = higher value; LV-AA mutant CHT in HEK293 cells; B-score at 10 µM; 310,000 compounds, 0.49% hits;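 active = initial fluorescence not abnormally high and integrated response B-score, plate-corrected, over 3 SD above library mean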
Target sequence (Q9GZV3 whole entry, looked up): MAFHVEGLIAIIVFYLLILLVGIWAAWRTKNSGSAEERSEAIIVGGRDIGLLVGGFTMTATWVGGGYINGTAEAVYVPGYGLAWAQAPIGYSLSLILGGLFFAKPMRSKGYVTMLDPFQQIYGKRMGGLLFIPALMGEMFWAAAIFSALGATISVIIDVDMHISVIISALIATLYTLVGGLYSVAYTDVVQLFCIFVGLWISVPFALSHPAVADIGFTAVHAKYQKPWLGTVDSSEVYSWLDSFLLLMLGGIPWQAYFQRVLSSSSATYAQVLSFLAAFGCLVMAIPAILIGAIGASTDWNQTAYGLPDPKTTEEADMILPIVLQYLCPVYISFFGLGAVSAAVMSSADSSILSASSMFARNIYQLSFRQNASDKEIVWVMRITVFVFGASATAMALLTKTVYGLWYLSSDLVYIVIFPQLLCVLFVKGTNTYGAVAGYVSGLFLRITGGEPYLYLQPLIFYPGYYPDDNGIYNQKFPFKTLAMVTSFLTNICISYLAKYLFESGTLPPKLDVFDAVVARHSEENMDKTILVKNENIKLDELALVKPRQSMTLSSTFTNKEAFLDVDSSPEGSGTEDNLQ
NALP1 yeast inh – blocks the NALP1 inflammasome reconstituted in yeast | S. cerevisiae NALP1/ASC/caspase-1 growth, X-gal OD620, 72 h | inhibition, % at 10 µM | 280,000 compounds, 0.61% hits | AID 2071; in the data active = inhibition mostly above about 24%, no sharp cut-off; inactive = mostly below about 32%
Bfl-1 A1 inh – inhibitors of the anti-apoptotic protein A1, read as caspase activation; 330,000 compounds, 0.066% hits; MEF A1-2A-BIM cells, Caspase-Glo 3/7 luminescence, 3 h; percent of clofoctol response, vehicle zero; caspase activation, % (test concentration not listed);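 active = over half of replicate activation scores above 10%, or exactly half above 10 with the replicate mean above 10; inconclusive = replicate mean below 10 yet half the replicates above 10; inactive = over half of replicates below 10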
SUMO Mot1 rescue – blocks SUMOylation pathway, rescuing yeast Mot1-301 growth. S. cerevisiae Mot1-301 growth rescue, ATP luminescence, 38.5C; percent above DMSO median, 100 means doubled. growth rescue, % at 18.8 µM. 320,000 compounds, 1% hits;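 active = every valid replicate shows activation above 250% relative to neutral control wells; inactive = the rest, any valid replicate at or below 250%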
CHT block – inhibits the human high affinity choline transporter; 310,000 compounds, 0.86% hits; Q9GZV3; CHT-expressing cells, membrane potential dye, choline response; stronger effect = lower value; AID 488975; B-score at 10 µM;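 active = B-score over 3 SD under the library average, and starting fluorescence ratio not unusually high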;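 note: choline stimulus applied at its EC90 after an EC20 pre-addition; B-score computed on integrated fluorescence ratio after choline addition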
NLRP3 yeast inh – NALP3 inhibition in yeast; Yeast reconstituted NLRP3/ASC/caspase-1, beta-gal luminescence, 24 h; inhibition, % at 10 µM; 330,000 compounds, 0.39% hits;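 active = inhibition of 50% or more; inactive = inhibition below 50%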
NALP3 yeast conf – confirmation of NALP3 inhibitors in yeast; shares compounds with NLRP3 yeast inh; 1,300 compounds, 81% hits; yeast expressing human NALP3, luminescence; AID 435006; inhibition, % at 10 µM; in the data active = inhibition above about 48%
Casp1 ASC ctr – counter-screen for NALP3 inhibitors: yeast caspase-1-ASC; shares compounds with NLRP3 yeast inh; 1,000 compounds, 66% hits; AID 488784; yeast expressing Caspase-1-ASC, luminescence counter screen; inhibition, % at 10 µM
NALP3 yeast rt – confirmation retest of NALP3 inhibitors in yeast; shares compounds with NLRP3 yeast inh; yeast expressing human NALP3, luminescence read-out; inhibition, % at 10 µM; 1,000 compounds, 53% hits; AID 488794
Large screens that a line does not name were inactive (follow-up assays come after a bar, where shown). Most compounds without a hit are left out; they make up all but 3% or so of the library. Cut-off read from the data, not from the text of the source, unless noted: active = inhibition above about 50%; inactive = the rest.

COc1ccccc1C(=O)Nc1ccc2c(c1)nc(CN1CCCCC1)n2C	none
COc1cccc(C(=O)NCCS(=O)(=O)N2CCC(C)CC2)c1	none (no result: NALP1 yeast inh)
O=C(NC1CC1)c1cc2c(s1)-c1ccccc1OC2	NALP1 yeast inh 34, NLRP3 yeast inh 60 | NALP3 yeast conf 74 | Casp1 ASC ctr 57 | NALP3 yeast rt inactive
Cc1cccc(OCC(=O)NNC(=O)c2ccc3nc[nH]c3c2)c1	none (no result: CHT allo act, NALP1 yeast inh, CHT block)
Fc1ccccc1C1c2[nH]c3ccccc3c2CCN1Cc1cccn1-c1ncccn1 (centres undefined)	none
O=C(Nc1cccc(O)c1)c1noc2c1CCc1ccccc1-2	NLRP3 yeast inh 63 | NALP3 yeast conf 58 | Casp1 ASC ctr 52 | NALP3 yeast rt 57
COc1ccc(CCNC(=O)CCC(=O)NC2CCCC(C)C2C)cc1OC (centres undefined)	none
O=C(c1ccccn1)c1conc1C(=O)c1ccc(Br)cc1	NLRP3 yeast inh 69 | NALP3 yeast conf 83 | Casp1 ASC ctr 84 | NALP3 yeast rt 60
c1ccc2c(c1)Cn1c-2nc2ccccc21	NLRP3 yeast inh 70 (no result: NALP1 yeast inh) | NALP3 yeast conf 73 | Casp1 ASC ctr 84 | NALP3 yeast rt 77
CCC(C(=O)OC)n1cnc2scc(-c3ccc(C)c(C)c3)c2c1=O (centres undefined)	NALP1 yeast inh 100, NLRP3 yeast inh 97 | NALP3 yeast conf 99 | Casp1 ASC ctr 99 | NALP3 yeast rt 98
CN1C(C(=O)NCc2cccc(Br)c2)CC2Cn3c(nc4cc(Cl)c(Cl)cc43)C21 (centres undefined)	none (no result: NALP1 yeast inh)
CC(Sc1nc(C(F)(F)F)nc2ccccc12)C(=O)NC1CCCC1 (centres undefined)	NLRP3 yeast inh 52 (no result: CHT allo act, NALP1 yeast inh, Bfl-1 A1 inh, SUMO Mot1 rescue, CHT block) | NALP3 yeast conf inactive
OC(CN1C2=NCCN2c2ccccc21)c1ccc2c(c1)OCO2 (centres undefined)	NLRP3 yeast inh 57 | NALP3 yeast conf 82 | Casp1 ASC ctr inactive | NALP3 yeast rt inactive
CCOC(=O)CN(Cc1ccccc1)C(=O)OC(C)(C)C	none
CC(NC(=O)Cn1cccc1C(=O)c1ccccc1)c1ccccc1 (centres undefined)	none
O=C(COC(=O)c1n[nH]c(=O)c2ccccc12)Nc1ccccc1F	none (no result: CHT allo act, NALP1 yeast inh, CHT block)
Oc1ccc(/C=N/Nc2nn3cnnc3c3ccccc23)cc1	none (no result: NALP1 yeast inh)
CCCCn1cnc2c1c(=O)n(C)c(=O)n2C	none
COc1cccc(NC(=O)CNc2cc(S(=O)(=O)N3CCOCC3)ccc2N2CCCC2)c1	none (no result: CHT allo act, NALP1 yeast inh, CHT block)
CCCc1c(C(=O)Nc2ccc(F)cc2F)cnn1-c1ccccc1	none
Cc1nn(-c2ccc(N3CCOCC3)nn2)c(C)c1CCC(=O)NCc1ccccc1	none
O=C(Oc1c(Cl)cc(Cl)c2cccnc12)c1ccco1	NLRP3 yeast inh 71 | NALP3 yeast conf 84
COCC1CCN(C(=O)c2ccc(OC)c(OC3CCN(C(C)C)CC3)c2)CC1	none
c1ccc2c(c1)CCN(c1nc3cc4c(cc3s1)OCO4)C2	NLRP3 yeast inh 56 | NALP3 yeast conf 52 | Casp1 ASC ctr inactive | NALP3 yeast rt inactive
CCCCn1nc(C(=O)NNC(=O)c2ccncc2)c2ccccc2c1=O	none
Cc1ccc(C)c(NC(=O)c2cnn(-c3ccccc3)c2C)c1	NLRP3 yeast inh 55 | NALP3 yeast conf 66 | Casp1 ASC ctr inactive | NALP3 yeast rt inactive
CCCCOc1ccc2c(c1)C(=O)c1cc(O)ccc1-2	NLRP3 yeast inh 61 | NALP3 yeast conf 70 | Casp1 ASC ctr 66 | NALP3 yeast rt 62
Cc1cc(C)n(CCCNC(=O)c2ccc(C)c(S(=O)(=O)N3CCOCC3)c2)n1	none (no result: NALP1 yeast inh, SUMO Mot1 rescue)
COc1ccc(-c2cc3nc4n(c(=O)c3s2)CCC4)cc1	NLRP3 yeast inh 53 | NALP3 yeast conf 72 | Casp1 ASC ctr inactive | NALP3 yeast rt inactive
N#Cc1nc(COc2ccc(F)cc2)oc1N1CCCC1	NLRP3 yeast inh 68 | NALP3 yeast conf inactive | Casp1 ASC ctr 65 | NALP3 yeast rt 54
CCc1cccc(NC(=S)N(CCCOC(C)C)C2CCN(C(C)=O)CC2)c1	none
CC1(C)C(=O)N(c2ccccc2)C(=O)c2ccccc21	none (no result: NALP1 yeast inh)
Oc1ccccc1-c1cc(-c2ccccc2)no1	NLRP3 yeast inh 55 | NALP3 yeast conf 60 | Casp1 ASC ctr 59 | NALP3 yeast rt 56
CC(C)CCNC(=O)C1CC(c2ccccc2[N+](=O)[O-])=NO1 (centres undefined)	none (no result: NALP1 yeast inh)
O=S(=O)(c1ccc(N2CCCC2)cc1)C(F)(F)F	NLRP3 yeast inh 56 | NALP3 yeast conf 59 | Casp1 ASC ctr 59 | NALP3 yeast rt inactive
O=C(Nn1cnnc1)c1cc(Cl)cc(Cl)c1	none
Cn1c(Cl)c(C(=O)Nc2ccccc2)c2ccccc21	NLRP3 yeast inh 60 | NALP3 yeast conf 82 | Casp1 ASC ctr 56 | NALP3 yeast rt 51
CCC(=O)Oc1c(S(=O)(=O)c2ccc(C)cc2)c(C)nn1C(C)(C)C	none
CN1CCN(Cn2cc(/C=C/C(=O)c3ccccc3)c3ccccc32)CC1	NLRP3 yeast inh 67 | NALP3 yeast conf 74
Cc1ccc2oc(/N=C(\N)NC(=O)C(C)(C)C)nc2c1	NLRP3 yeast inh 71 | NALP3 yeast conf 58 | Casp1 ASC ctr inactive | NALP3 yeast rt inactive
CNc1nc(SCc2ccccc2Cl)nc2c1CCCC2	NALP1 yeast inh 112, NLRP3 yeast inh 98 | NALP3 yeast conf 99 | Casp1 ASC ctr 98 | NALP3 yeast rt 98
Cc1nc2cc(NC(=O)c3ccc(Br)s3)ccc2s1	NLRP3 yeast inh 51 | NALP3 yeast conf 69 | Casp1 ASC ctr inactive | NALP3 yeast rt inactive
Cc1ccc(OC(=O)c2ccc(C)c(C)c2)cn1	NLRP3 yeast inh 54 | NALP3 yeast conf 54 | Casp1 ASC ctr 75 | NALP3 yeast rt inactive
Cc1ccc(-c2c(C(=O)N/N=C/c3cccnc3)nnn2-c2nonc2N)cc1	none
O=C(Oc1c(Cl)cc(Cl)c2cccnc12)c1cccs1	NLRP3 yeast inh 61 | NALP3 yeast conf 70 | Casp1 ASC ctr 83 | NALP3 yeast rt 81
CCOC(=O)CNC(=S)N(CCCN1CCN(C)CC1)Cc1cccs1	none
Cc1noc(/C=C/c2cccnc2)c1[N+](=O)[O-]	NLRP3 yeast inh 80 | NALP3 yeast conf 87 | Casp1 ASC ctr 85 | NALP3 yeast rt 54
Cc1ccc(S(=O)(=O)CC(=O)NCc2ccc(Cl)cc2)cc1	none (no result: CHT allo act, NALP1 yeast inh, CHT block)
